From PubChem BioAssay (NCATS) come the findings set out here.

Results filed as inconclusive are left out. Activity calls are given as the source filed them. The call rests on the fitted dose curve.

Chain of Peroxisome proliferator-activated receptor delta (Homo sapiens) (Q03181 whole entry, looked up): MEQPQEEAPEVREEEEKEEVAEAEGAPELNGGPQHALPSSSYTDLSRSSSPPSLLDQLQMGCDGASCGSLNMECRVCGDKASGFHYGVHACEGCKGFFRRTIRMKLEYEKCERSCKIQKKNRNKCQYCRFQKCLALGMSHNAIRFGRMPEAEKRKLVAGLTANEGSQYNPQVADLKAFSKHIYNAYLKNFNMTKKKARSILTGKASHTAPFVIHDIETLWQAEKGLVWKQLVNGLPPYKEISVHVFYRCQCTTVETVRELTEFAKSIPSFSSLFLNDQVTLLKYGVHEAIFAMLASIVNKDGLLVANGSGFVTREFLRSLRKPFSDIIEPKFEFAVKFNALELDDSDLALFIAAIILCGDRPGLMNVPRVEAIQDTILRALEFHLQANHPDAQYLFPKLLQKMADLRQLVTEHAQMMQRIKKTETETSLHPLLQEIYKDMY

This test has as its target Peroxisome proliferator-activated receptor delta (Homo sapiens) (UniProt Q03181). The test can be described thus: qHTS assay for small molecule agonists of peroxisome proliferator-activated receptor delta signaling (AID 588534).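 Further: 0% = DMSO basal wells and 100% = positive control agonist at 10 µM.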 The following applies: HEK293T PPARdelta-UAS-bla, beta-lactamase ratio, 18 h; series mostly up to 76.7 µM; activation: at the top concentration. The method, boiled down:
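Cell-based beta-lactamase reporter assay run in agonist mode: cells seeded and incubated 5 hrs at 37 C, compounds added and incubated 18 hrs at 37 C. CCF4 dye fluorescence read after 2 hrs at RT; EC50 and efficacy from Hill fits.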
For `Nc1nccs1`, the “activation” value was 0.396% (inactive). In the case of `CCCCCCN`, the “activation” value is 2.91% (inactive). Still for that read-out and setting: the value for `Nc1ccc([N+](=O)[O-])c(N)c1` was 11.9% (inactive); that for `O=C1OC(=O)c2cc([N+](=O)[O-])ccc21` was 3.63% (inactive); that for `CCCCCc1ccc(N)cc1` was -2.01% (inactive). In the case of `COCC(=O)O`, the outcome was inactive. For `CC=C(Cl)Cl`, the “activation” value is 0.326% (inactive). Consider `CCCCCCCCCCCCCCCO`, for which the “activation” value is 0.0793% (inactive). Consider `C=CCCCCCCCCCC`, for which the “activation” value was 2.62% (inactive). For the molecule `CCCCC(CC)CN` (stereo not given), the result was inactive. In the case of `CCOCC(=O)O`, the “activation” value is 3.72% (inactive). As to `O=[N+]([O-])c1ccccc1CCO`, the “activation” value was -2.16% (inactive). On the same count and under the same terms, the value for `O=C(O)c1ccccc1C(=O)O` was 0.141% (inactive). On the same count and under the same terms, the value for `C[C@@H]1O[C@@H](O[C@@H]2[C@@H](O)[C@H](OCCc3ccc(O)c(O)c3)O[C@H](CO[C@@H]3O[C@H](CO)[C@@H](O)[C@H](O)[C@H]3O)[C@H]2OC(=O)/C=C/c2ccc(O)c(O)c2)[C@H](O)[C@H](O)[C@H]1O` was -6.48% (inactive); that for `C1CCOC1` was 9.73% (inactive); that for `C/C(=C\C(C)CC(C)CC(C)C)C1CC(=O)OC1=O` (stereo not given) was -2.11% (inactive). `C/C=C\c1ccc(OC)cc1`: the “activation” value was 9.09% (inactive). The same measure, in the same setting: then `CC(O)COC(C)(C)C` (stereo not given), with -6.57% (inactive); and `CC1CCC(C(C)C)C(O)C1` (stereo not given), with 2.97% (inactive); and `CC(C)C=O`, with 0.0575% (inactive). On the same count and under the same terms, then `Nc1cccc(S(=O)(=O)O)c1`, with -1.02% (inactive); and `CCCCOCCOCCOCCO`, with 1.78% (inactive). Still for that read-out and setting: the value for `Cc1ccc(S(=O)(=O)NCl)cc1` was -2.48% (inactive).

Consider `CCCCCCCC(=O)OC`, for which the “activation” value was -1.86% (inactive). On the same count and under the same terms, the value for `Oc1ccc(O)c2c(O)cccc12` was 4.35% (inactive); that for `CC(C)(C)C1CCC(O)CC1` (stereo not given) was -2.25% (inactive).

On to `CO/N=C1\C[C@]2(C[C@@H]3C[C@@H](C/C=C(\C)C[C@@H](C)/C=C/C=C4\CO[C@@H]5[C@H](O)C(C)=C[C@@H](C(=O)O3)[C@]45O)O2)O[C@H](/C(C)=C/C(C)C)[C@H]1C`, for which the “activation” value was -5.94% (inactive).

`O=c1[nH]ncc2ccccc12`: the “activation” value is -8.59% (inactive). `Cc1ccc(C(C)(C)C)cc1`: the “activation” value is 1.93% (inactive). As to `OC(CCl)CCl`, the “activation” value was 9.83% (inactive). The same measure, in the same setting: then `CCCCCCCC/C=C\CCCCCCCCO`, with -1.04% (inactive); and `CCCCC(CC)CN1C(=O)C2C3C=CC(C3)C2C1=O` (stereo not given), with 10.9% (inactive); and `C=C(C)C(=O)OCCC[Si](Cl)(Cl)Cl`, with -0.262% (inactive). On the same count and under the same terms, the value for `CC(=O)c1cc(C)oc1C` was -2.59% (inactive); that for `CCCCC(CC)C(=O)OCCOCCOCCOC(=O)C(CC)CCCC` (stereo not given) was -9.72% (inactive). The same measure, in the same setting: the value for `O=C(O)CCCCCCCCC(=O)O` was 2.02% (inactive); that for `CC1(N)CCC(C(C)(C)N)CC1` (stereo not given) was 0.268% (inactive). As to `CC1=CC(C)(C)Nc2ccccc21`, the result was inactive. As for `O=[N+]([O-])c1cccc(Cl)c1`, the “activation” value is -6.37% (inactive). Same read-out and setting: then `Oc1cc2c(cc1O)[C@H]1c3ccc(O)c(O)c3OC[C@@]1(O)C2`, with -4.97% (inactive).
